Compound activity from PubChem.
This is a sample that favours compounds with a hit; in the whole collection about 3.7% have one here.
GLP-1R inv ag: qHTS of GLP-1 Receptor Inverse Agonists (Inhibition Mode). Potency, µM (series often up to 38.3 µM), without a hit: at the highest dose activity change, negative = inhibition, actives largely listed as inhibitors. HEK293 GLP-1R CRE-luciferase, luminescence, 24 h; GLP-1R form is constitutively active. hit rate 1.6% among 410,000; note: % is set by controls: 0 for no effect and ±100 for the full control effect; nearly all actives have a fitted effect of over 55% in size
Target sequence (P43220 whole entry, looked up): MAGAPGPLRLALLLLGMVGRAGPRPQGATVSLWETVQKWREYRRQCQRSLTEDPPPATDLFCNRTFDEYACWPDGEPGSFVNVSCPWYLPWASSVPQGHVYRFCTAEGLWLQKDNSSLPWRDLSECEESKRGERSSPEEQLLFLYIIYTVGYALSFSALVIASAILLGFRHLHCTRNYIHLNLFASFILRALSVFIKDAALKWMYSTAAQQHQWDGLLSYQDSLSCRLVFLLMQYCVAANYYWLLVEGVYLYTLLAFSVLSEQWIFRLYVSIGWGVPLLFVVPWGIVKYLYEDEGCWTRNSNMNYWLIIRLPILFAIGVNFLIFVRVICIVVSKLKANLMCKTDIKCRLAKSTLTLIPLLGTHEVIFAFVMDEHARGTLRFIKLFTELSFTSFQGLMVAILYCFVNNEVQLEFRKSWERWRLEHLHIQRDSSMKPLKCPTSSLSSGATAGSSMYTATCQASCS
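Inverse agonists were sought by their lowering of basal cAMP reporter luciferase output in HEK293 cells stably carrying constitutively active human GLP-1R, after 24 h compound treatment.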
GLP-1R agonist: qHTS of GLP-1 Receptor Agonists. Glucagon-like peptide 1 receptor (Homo sapiens), P43220. HEK293 GLP-1R CRE-luciferase, luminescence, 4-6 h; cells express a hypersensitive GLP-1R form. Potency, µM (titrated, usually from 45.6 µM), without a hit: at the highest dose activation, actives largely listed as activators. hit rate 0.007% among 380,000; note: % of control where 0% means no effect
ATXN viability: Viability Counterscreen for Primary qHTS for Inhibitors of ATXN expression. S2 cells (HEK-293 line with an ATXN2-luciferase reporter) viability, CellTiter-Fluor protease fluorescence, 24 h. Potency, µM (titrated, usually from 56.7 µM), most hits filed as cytotoxic. hit rate 0.49% among 400,000; note: nearly all actives have a fitted effect of over 40% in size
HepG2 tox: qHTS for Inhibitors of TGF-b: Cytotox Counterscreen; HepG2 CAGA-GFP viability, ATP luminescence, 18 h; Potency, µM (titrated, usually from 46.1 µM), inactives show at the top dose activity change, negative = cytotoxicity, actives largely listed as cytotoxic; hit rate 0.76% among 410,000; AID 588856, 2011
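HepG2 CAGA-GFP cells (1000/well, DMEM with 1% FBS) received compound, then TGF-beta at 500 pg/mL final, and were incubated 18 hours at 37 degrees C. Viability was read by CellTiter-Glo luminescence. Media-only wells were set as complete cell-killing and DMSO as no toxicity.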
ATXN2 expr inh: Primary qHTS for Inhibitors of ATXN expression | HEK-293 ATXN2-luciferase reporter, luminescence, 24 h | Potency, µM (titrated, usually from 57 µM), inactives show top-dose activity change, negative = inhibition, most hits filed as inhibitors | hit rate 0.72% among 360,000 | AID 1745845, 2022; note: % is set by controls: 0 for no effect and ±100 for the full control effect; nearly all actives have a fitted effect of over 55% in size
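qHTS (up to 57 uM final) was run with 24 h compound exposure of reporter cells at 37 °C. Each well was multiplexed: SteadyGlo luminescence measured ATXN2-luciferase expression after a fluorogenic Gly-Phe-AFC viability readout (25 uM final).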
TGFb inhibitor: qHTS for Inhibitors of TGF-b. hit rate 1.2% among 410,000. Potency, µM (doses to about 46.1 µM), without a hit: top-dose activity, negative = inhibition, actives largely listed as inhibitors. HepG2 CAGA-GFP TGF-b/SMAD3 reporter, GFP fluorescence, 18 h; TGF-beta stimulated, 500 pg/mL final; note: % is set by controls: 0 for no effect and ±100 for the full control effect; nearly all actives have a fitted effect of over 65% in size
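Read-out: total well GFP (ex488/em500-530) summed from mean per-cell fluorescence. Cells: HEPG2 CAGA-GFP, 1% FBS DMEM, 18 h at 37 degrees C with 500 pg/mL final TGF-beta. Unstimulated wells served as the full-inhibition control; stimulated DMSO wells = 0%.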
* hit, by the source's call; i = inactive; ? = inconclusive; · = not tested or not shown; [ ] = another dose, or the depositor's remark. Calls come from the whole dose curve; as a rule, active = well fitted curve in the direction sought with a large enough effect; inconclusive = small, poorly fitted or top-dose-only effect, or another doubt; inactive = no such curve, though single readings can be large; an effect the other way counts as inactive or inconclusive. Potency is the fitted concentration of half-maximal effect.

SMILES	GLP-1R inv ag	GLP-1R agonist	ATXN viability	HepG2 tox	ATXN2 expr inh	TGFb inhibitor
CCN(C(=O)c1ccc(C)c(Br)c1)c1ccccc1	10µM*	10%	i	-19%	0%	-2%
CNC(=S)N/N=C(\C)c1ccccc1	10µM*	-3%	i	53%	32%	?
Cc1cccc(CN2C(=O)N/C(=C/c3cc(C)n(-c4cc(C)ccn4)c3C)C2=O)c1	10µM*	-8%	i	-1%	-9%	-6%
OC(CN1CCCCC1)c1cc(-c2ccccc2)on1 (stereo not given)	·	-5%	i	·	·	·
Cc1c(C)c2ccc(OCC(=O)Nc3ccccn3)c(C)c2oc1=O	10µM*	-5%	i	0%	?	10%
CN1CCN(c2nc(-c3ccc(C(C)(C)C)cc3)nc3ccccc23)CC1	8.9µM*	-1%	i	-82%	·	?
CCc1cc(Cn2nc(-c3ccccc3)cc2C(=O)NCc2ccccc2OC)on1	11µM*	-4%	i	1%	7%	?
S=c1nc2ccccc2c2nc(-c3ccccc3Br)[nH]n12	?	11%	?	-3%	25µM*	0%
Cc1ccc(NC(=O)c2ccc(-n3nncc3-c3ccccc3)cc2)cc1	·	·	·	-12%	·	-1%
NC(=O)c1c(NC(NC(=O)c2ccco2)C(=O)c2ccc(Cl)cc2)sc2c1CCCC2 (stereo not given)	-20%	0%	i	-41%	4%	16µM*
CCCCc1c(-c2ccccc2OC)ncn1CCc1cccc(OC)c1	?	-2%	32µM*	·	?	·
CCCOc1ccc(NC(=O)CC2C(=O)N(c3cccc(C)c3)C(=O)N2CCc2ccncc2)cc1 (stereo not given)	-20%	·	·	-17%	·	?
CC(C)C[C@H](NC(=O)CNC(=O)c1cc(Cl)ccc1Cl)B1OC(=O)CC(CC(=O)O)(C(=O)O)O1 (stereo not given in full)	·	·	·	·	0.22µM*	·
CSc1ccc(CN(C)C(=O)c2cccc(S(=O)(=O)NCc3ccccc3)c2)cc1	5µM*	9%	?	-29%	?	?
CCOC(=O)C1=C(C)NC(C)=C(C(=O)OCC)C1c1sccc1C	7.9µM*	4%	i	-32%	-11%	-7%
Cc1ccc(NC(=O)c2ccc(OCC3CCCO3)cc2)c(C)c1 (stereo not given)	22%	-4%	i	-3%	2%	?
CC(=O)OCCN(C)c1cc(SC(C)C)c2nonc2c1[N+](=O)[O-]	4%[0.307 µM]	3%	?	2%	-26%	2%
Cc1sc2ccccc2[n+]1Cc1ccccc1	·	·	·	-4%	·	?
CCN1CCS/C1=C/C=C/C1=[N+](CC)CCS1	?	1%	i	-12%	?	-3%
C=C1C(=O)O[C@@H]2[C@H]3O[C@]3(C)CC/C=C(\C)CC[C@@H]12	-18%	-9%	i	13µM*	14%	13µM*
COC(=O)c1c(OCC2CCCN(C)C2)cc(=O)n2c1CCN(Cc1ccc(OC)c(O)c1)CC2 (stereo not given)	·	·	i	·	·	·
Cc1ccc(-c2nnc(Cc3ccc(Cl)cc3)o2)cc1	?	21%	i	-4%	43%	?
CCN(CC)CC#CCC(O)(c1ccccc1)c1ccc(Br)cc1 (stereo not given)	10µM*	-6%	?	-36%	·	?
O=C(CCc1nnc2n(Cc3ccccc3Cl)c(=O)c3ccccc3n12)Nc1ccccc1	3%	·	·	-5%	·	0%
